Shown is part of a subset that was picked to be rich in hits.
12-LOX inh: Primary qHTS assay for inhibitors of human arachidonate 12S-lipoxygenase (ALOX12): Round 2; Potency, µM (top dose mostly 108 µM), for the others: at the top dose activity change, negative = inhibition, hits mostly inhibitors; purified 12hLO, xylenol orange hydroperoxide absorbance; Polyunsaturated fatty acid lipoxygenase ALOX12 (Homo sapiens), P18054; AID 1671190, 2021; 580,000 tested, 1.1% active; note: potency is the fitted concentration of half-maximal effect
Target sequence (P18054 whole entry, looked up): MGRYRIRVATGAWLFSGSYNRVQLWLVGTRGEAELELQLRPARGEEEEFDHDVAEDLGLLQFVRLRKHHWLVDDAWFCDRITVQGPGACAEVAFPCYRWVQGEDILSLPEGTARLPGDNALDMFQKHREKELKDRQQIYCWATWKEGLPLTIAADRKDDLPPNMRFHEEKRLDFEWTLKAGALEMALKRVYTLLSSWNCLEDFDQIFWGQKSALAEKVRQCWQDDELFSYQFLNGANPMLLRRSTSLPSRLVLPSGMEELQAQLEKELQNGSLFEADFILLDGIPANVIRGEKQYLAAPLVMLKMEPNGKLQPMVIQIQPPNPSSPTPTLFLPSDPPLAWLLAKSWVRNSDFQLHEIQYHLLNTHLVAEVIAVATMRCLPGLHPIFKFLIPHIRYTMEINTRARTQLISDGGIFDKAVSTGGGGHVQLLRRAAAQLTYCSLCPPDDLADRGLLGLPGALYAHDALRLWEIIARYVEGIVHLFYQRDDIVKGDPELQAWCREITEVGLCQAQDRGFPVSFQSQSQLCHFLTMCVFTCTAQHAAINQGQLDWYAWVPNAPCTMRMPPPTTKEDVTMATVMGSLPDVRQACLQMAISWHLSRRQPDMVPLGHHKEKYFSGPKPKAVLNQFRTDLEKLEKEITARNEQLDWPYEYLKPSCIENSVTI
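Hydroperoxide product was detected by ferrous iron/xylenol orange as the 573 to 405 nm absorbance ratio. Arachidonic acid at 40 uM (final) was turned over for 30 min at room temperature by 150 nM human 12hLO, pH 7.0 Hepes buffer, after 15 min compound preincubation.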
HT1080NT lethal: qHTS for induction of synthetic lethality in tumor cells producing 2HG: qHTS for the HT-1080-NT fibrosarcoma cell line; HT-1080-NT fibrosarcoma viability, CellTiter-Glo ATP luminescence, 48 h; Potency, µM (series often up to 46.1 µM), for the others: at the highest dose activity, negative = less viability, most hits filed as cytotoxic; 360,000 tested, 1.6% active; AID 686970, 2013;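 note: NT is the 2HG producing partner of a matched IDH1 knockdown line; potency is the fitted concentration of half-maximal effect; 0% = DMSO-treated cells and -100% = media-only wells without cells; nearly all actives have a fitted effect of over 55% in size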
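HT-1080-NT; 750 cells/well; 5% FBS RPMI; 48 h compound, 37 degrees C; CellTiter-Glo luminescence; curve fitting and curve-class assignment.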
TDP1 cell noCPT: qHTS for Inhibitors of human tyrosyl-DNA phosphodiesterase 1 (TDP1): qHTS in cells in absence of CPT; DT40 Tdp1-/- hTDP1 cells, no CPT, ATP luminescence, 48 h; Potency, µM (titrated, usually from 46.2 µM), inactives show at the top dose activity change, negative = growth inhibition, usual class: inhibitors; 420,000 tested, 15% active; AID 686978, 2013; note: potency is the fitted concentration of half-maximal effect; nearly all actives have a fitted effect of over 55% in size
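Camptothecin absent (DMSO only). Human TDP1-complemented DT40 knockout cells, 400 cells/well, 37 °C for minimum 48 hr; ATP measured via CellTiter-Glo, 30 min dark incubation, luminescence.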
DT40 TDP1 CPT: qHTS for Inhibitors of human tyrosyl-DNA phosphodiesterase 1 (TDP1): qHTS in cells in presence of CPT; chicken DT40 Tdp1-/-;hTDP1 cells + 20 nM CPT, ATP luminescence, 48 h; 420,000 tested, 12% active; Potency, µM (titrated, usually from 46.2 µM), without a hit: at the highest dose activity change, negative = growth inhibition, most hits filed as inhibitors; note: potency is the fitted concentration of half-maximal effect; nearly all actives have a fitted effect of over 55% in size
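Chicken DT40 Tdp1-/- cells stably complemented with human TDP1 were seeded at 400 cells/well in medium containing 20 nM camptothecin, exposed to pin-transferred compounds, and grown at 37 °C for at least 48 hr. Viability was read as ATP luminescence.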
HT1080 IDH1KD tx: qHTS for induction of synthetic lethality in tumor cells producing 2HG: qHTS for the HT-1080-IDH1KD cell line | HT-1080 IDH1 knockdown viability, ATP luminescence, 48 h | 360,000 tested, 2% active | Potency, µM (doses to about 46.1 µM), without a hit: top-dose activity, negative = toxicity, usual class: cytotoxic;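 note: potency is the fitted concentration of half-maximal effect; 0% = DMSO wells and -100% = cell-free medium wells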
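HT-1080-IDH1KD cells (IDH1 knocked down), 750/well in RPMI with 5% FBS, treated with compound 48 h at 37 degrees C. Viability by CellTiter-Glo luminescence, normalised to DMSO and no-cell wells; concentration-response curves classed.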
IL-1B inflam inh: qHTS for Inhibitors of Inflammasome Signaling: IL-1-beta AlphaLISA Primary Screen; activity change, % at 57.5 µM; 360,000 tested, 4.7% active; THP-1 LPS/ATP IL-1B secretion, AlphaLISA, 16 h; hits give low values; in the data active = activity change below about -50%; inconclusive = mostly about -30% to -49%
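Secreted IL-1B measured by AlphaLISA bead assay after 16 h compound exposure of THP-1 cells; compounds (final up to 57.5 uM) added 1 h before LPS (250 ng/mL) and ATP (1.25 mM) stimulation; lower signal means less secretion.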
* marks the source's active call; other numbers are inactive results; [ ] = another dose, or the depositor's remark. Unless noted, calls come from the whole dose curve; as a rule, active = well fitted curve in the direction sought with a large enough effect; inconclusive = small, poorly fitted or top-dose-only effect, or another doubt; inactive = no such curve, though single readings can be large; an effect the other way counts as inactive or inconclusive. Unless noted, % is set by controls: 0 for no effect and ±100 for the full control effect.

CN1C2C=C3C(C#N)=C(N)C(C#N)(C#N)[C@@H](c4ccc(Cl)cc4)[C@@H]3C1CC2 (stereo partly specified) was read as 12-LOX inh -2%, HT1080NT lethal -3%, TDP1 cell noCPT inconclusive, DT40 TDP1 CPT inconclusive, HT1080 IDH1KD tx -7%[9.24 µM] and IL-1B inflam inh -6.
For CCOCCCn1c(=S)[nH]c2cc(C(=O)NCCc3ccccc3)ccc2c1=O the results were 12-LOX inh 0%, HT1080NT lethal 0%, TDP1 cell noCPT 6%, DT40 TDP1 CPT inconclusive, HT1080 IDH1KD tx 8% and IL-1B inflam inh 23.
For CCNC(=O)CC1=C2CCCCC2NC1=O (stereo unspecified) the results were 12-LOX inh 16%.
Screening COc1ccc(CNC(=O)c2ccc(CS(=O)Cc3ccccc3Cl)o2)cc1 (stereo unspecified) returned 12-LOX inh -12%, TDP1 cell noCPT 18µM* and DT40 TDP1 CPT inconclusive.
For COc1ccc(-n2nnnc2-c2ccc(S(C)(=O)=O)cc2Cl)cc1 the results were 12-LOX inh -1%, HT1080NT lethal 0%, TDP1 cell noCPT 5.2µM*, DT40 TDP1 CPT inconclusive, HT1080 IDH1KD tx 8% and IL-1B inflam inh 0.
`CCNC(=O)NC(=O)COC(=O)c1csc(NCc2ccccc2)n1` gave 12-LOX inh -2%.
C=CCOC1=CS(=O)(=O)N(Cc2ccc(Br)cc2)c2ccc(Br)cc21 was read as 12-LOX inh -27%, HT1080NT lethal -3%, TDP1 cell noCPT inconclusive, DT40 TDP1 CPT 16µM*, HT1080 IDH1KD tx 3% and IL-1B inflam inh 27.
Screening COc1ccc(C(=O)Oc2ccc(C#N)cc2)cc1OC returned 12-LOX inh 6%.
Screening COc1ccc(CCn2cnc3c([nH]c4ccccc43)c2=O)cc1 returned 12-LOX inh 3%, HT1080NT lethal 9%, TDP1 cell noCPT -8%, DT40 TDP1 CPT -3%, HT1080 IDH1KD tx 1% and IL-1B inflam inh 0.
For Cc1ccccc1NC(=S)NCc1ccc2[nH]c3c(c2c1)CCCC3 the results were 12-LOX inh inconclusive, HT1080NT lethal -16%, TDP1 cell noCPT 21µM*, DT40 TDP1 CPT inconclusive, HT1080 IDH1KD tx -5% and IL-1B inflam inh -12.
For COc1cc2[nH]c(C)c(-c3ccccc3)c(=O)c2cc1Cl the results were 12-LOX inh -30%, HT1080NT lethal -20%, TDP1 cell noCPT -3%, DT40 TDP1 CPT -4%, HT1080 IDH1KD tx -7% and IL-1B inflam inh -7.
For CCOc1ccc2[nH]cc(C(=O)NCc3ccccc3)c(=O)c2c1 the results were 12-LOX inh 299%, HT1080NT lethal -13%, TDP1 cell noCPT 21µM*, DT40 TDP1 CPT 16µM*, HT1080 IDH1KD tx -2% and IL-1B inflam inh -10.
Screening Cc1cc(Cl)ccc1OCCCC(=O)NCCN1C(=O)S/C(=C\c2cccnc2)C1=O returned 12-LOX inh -20%, HT1080NT lethal -28%, TDP1 cell noCPT 16µM*, DT40 TDP1 CPT inconclusive, HT1080 IDH1KD tx inconclusive and IL-1B inflam inh -54*.
For CCC(=O)N1CCCc2cc(S(=O)(=O)N3CCC(C(=O)Nc4ccc(C#N)cc4)CC3)ccc21 the results were 12-LOX inh -55%, TDP1 cell noCPT inconclusive and DT40 TDP1 CPT 18µM*.
`COc1ccc(-n2c(SCC(=O)Nc3ccc(NC(C)=O)cc3)nc3ccccc3c2=O)cc1` gave 12-LOX inh -32%, HT1080NT lethal inconclusive, TDP1 cell noCPT -23%, DT40 TDP1 CPT 13µM*, HT1080 IDH1KD tx -29% and IL-1B inflam inh -3.
CC(C)(C)OC(=O)N1CCC(c2c(C(=O)NCCc3ccccc3)cnn2-c2ccc(F)cc2F)CC1 was read as 12-LOX inh 0%, TDP1 cell noCPT 18µM* and DT40 TDP1 CPT 21µM*.
Screening COc1ccc(/C=C2\CCC/C(=C\C=N\N(C)C)C2=O)cc1 returned 12-LOX inh inconclusive, HT1080NT lethal -24%, TDP1 cell noCPT inconclusive, DT40 TDP1 CPT inconclusive, HT1080 IDH1KD tx -25% and IL-1B inflam inh -59*.
Screening CN(C)S(=O)(=O)c1ccc(C(=O)OCC(=O)Nc2ccc3c(c2)OCO3)cc1 returned 12-LOX inh 198%, HT1080NT lethal 6%[9.24 µM], TDP1 cell noCPT 1%, DT40 TDP1 CPT -6%, HT1080 IDH1KD tx 4% and IL-1B inflam inh 8.
Screening CCN(CC(=O)Nc1ccccc1OC)C(=O)c1cccc(-n2cccc2)c1 returned 12-LOX inh -41%, HT1080NT lethal 0%, TDP1 cell noCPT -6%, DT40 TDP1 CPT -17%, HT1080 IDH1KD tx -7% and IL-1B inflam inh -9.
COC(=O)c1ccc(N(C(=O)CNC(=O)c2ccco2)C(C(=O)NC2CCCC2)c2ccco2)cc1 (stereo unspecified) was read as 12-LOX inh 72%[57.4 µM], HT1080NT lethal -5%, TDP1 cell noCPT 23µM*, DT40 TDP1 CPT inconclusive, HT1080 IDH1KD tx 0% and IL-1B inflam inh 7.
`CCOC(=O)c1c(C)oc2c1c(C(c1ccccc1)N1CCOCC1)c(O)c1ccccc12` (stereo unspecified) gave 12-LOX inh -10%, HT1080NT lethal 0%, TDP1 cell noCPT 18µM*, DT40 TDP1 CPT inconclusive, HT1080 IDH1KD tx 0% and IL-1B inflam inh -71*.
`CCC(=O)N1CCc2cc(S(=O)(=O)N(C)c3cccc(C)c3)ccc21` gave 12-LOX inh -25%, TDP1 cell noCPT inconclusive and DT40 TDP1 CPT inconclusive.
Screening CC(C)c1cccc(-c2csc(C(C)(O)c3ccccc3)n2)c1 (stereo unspecified) returned 12-LOX inh -12%, HT1080NT lethal inconclusive, TDP1 cell noCPT 23µM*, DT40 TDP1 CPT inconclusive, HT1080 IDH1KD tx inconclusive and IL-1B inflam inh -12.
For O=C(c1ccccc1)N1CCC2(CC1)COc1ccccc1NC2=O the results were 12-LOX inh 51%[176 µM].
`Cc1cc(C)nc(NNC2=CC(=[N+]3CCCCC3)CC(C)(C)C2)n1` gave 12-LOX inh -8%, HT1080NT lethal 12%, TDP1 cell noCPT 15µM*, DT40 TDP1 CPT -25%, HT1080 IDH1KD tx 26% and IL-1B inflam inh 1.

Screens as filed in PubChem BioAssay.
